The source of these data is PubChem BioAssay (Tox21).

SMILES strings stand for the structures. Unmarked numbers belong to inactive results. Inconclusive results are not listed. The source made the active and inactive calls. Unless noted, the call rests on the fitted dose curve; in most records, active means well fitted curve in the direction sought with a large enough effect in the repeat runs; inconclusive means weak or mixed curves; inactive means no such curve, though single readings can be large; an effect the other way counts as inactive or inconclusive.

A short description of test [1]: qHTS assay to identify small molecule agonists of the sonic hedgehog signaling (Shh) pathway (AID 1259368; calls by dose curve;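 further: NIH/3T3-derived 3T3Gli1-Luc cells carrying a stable Gli1-driven firefly luciferase reporter; series mostly up to about 92 µM; nearly all actives have a fitted effect of over 15% in size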). A digest of the protocol: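 3T3Gli1-Luc (NIH/3T3 clone, stable Gli1-Luc); 4 hr pre-incubation, then cpd in DMSO 24 hr, 37 C/5% CO2; luciferase reagent 30 min RT; luminescence.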
Test [2] in a line: qHTS assay to identify small molecule antagonists of the sonic hedgehog signaling (Shh) pathway (AID 1259369; calls by dose curve; further: nearly all actives have a fitted effect of over 45% in size). A digest of the protocol: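 3T3Gli1-Luc, conditioned-medium-stimulated, 24hr cpd, 37C/5% CO2; Gli1-driven firefly Luc luminescence after 30min RT with luciferase reagent. Cells plated 4hr before cpd.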
Test [3] can be described thus: qHTS assay to identify small molecule agonists of the androgen receptor (AR) signaling pathway in the presence of an antagonist - cell viability counter screen (AID 1259379).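 Further: MDA-kb2 human breast cancer cells carrying an MMTV luciferase reporter; series mostly up to about 92 µM; nearly all actives have a fitted effect of over 25% in size.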 A digest of the protocol:
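Cells: MDA-kb2 (MMTV-luc, AR and GR elements), 3,000/well, 5 hr settle. Added: nilutamide 3.0uM final, then compounds (15 conc.). Incubation: 16 hr, 37C, no CO2. Read-out: CellTiter-Fluor, 1 hr, fluorescence.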
(In qHTS, concentration-response curves come from the screen itself.)

Test [4] is described as follows: qHTS assay to identify small molecule agonists of the estrogen receptor beta (ER-beta) signaling pathway - cell viability counter screen (AID 1259380). Further: nearly all actives have a fitted effect of over 30% in size. A digest of the protocol:
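HEK293T ER-beta-UAS-bla; 2% CS-FBS; 6 hr pre-plate, 16 hr cpd at 37C/5% CO2; LiveBLAzer read first, then CellTiter-Glo 30 min RT, luminescence.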

The nature of test [5]: qHTS assay to identify small molecule antagonists of the estrogen receptor beta (ER-beta) signaling pathway - cell viability counter screen (AID 1259382).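 Further: HEK293T cells carrying ER-beta-UAS-bla reporter stimulated with estradiol; series mostly up to about 92 µM; nearly all actives have a fitted effect of over 55% in size.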 A digest of the protocol:
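Cells: ER-beta-UAS-bla HEK293T, 2,000/well, 2% CS-FBS, 6 hr settle. Cpd + E2 (1nM final), 16 hr, 37C/5% CO2. Bla FRET substrate 2 hr RT, then CellTiter-Glo 30 min RT, luminescence.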

Test [6] has as its target Estrogen receptor (Homo sapiens) (UniProt P03372). Nature of the test: qHTS assay to identify small molecule agonists of the estrogen receptor alpha (ER-alpha) signaling pathway in the presence of an antagonist (AID 1259383; calls by dose curve; further: top concentration of the series differs between compounds; nearly all actives have a fitted effect of over 15% in size). A digest of the protocol:
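VM7Luc4E2, endog. ER-alpha + 4×ERE-luc; charcoal-stripped FBS, phenol red-free, 5 d; 24hr plating; +10.0nM ICI-182,780 (final); cpds 15 conc, 22hr, 37C/5% CO2; ONE-Glo luminescence.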

Test [7] can be described thus: qHTS assay to identify small molecule agonists of the estrogen receptor alpha (ER-alpha) signaling pathway in the presence of an antagonist - cell viability counter screen (AID 1259386).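 Further: series mostly up to about 92 µM; cells exposed to compounds for 22 h at 37 °C before the viability read; nearly all actives have a fitted effect of over 30% in size.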 A digest of the protocol:
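VM7Luc4E2, stripped-serum pre-culture 5 d; 24hr plating; +ICI-182,780 10.0nM final; cpds 15 conc, 22hr, 37C/5% CO2; CellTiter-Fluor added at 21hr, fluorescence 1hr later.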

Test [8] addresses Progesterone receptor (Homo sapiens) (UniProt P06401). The test can be described thus: qHTS assay to identify small molecule agonists of the progesterone receptor (PR) signaling pathway (AID 1346784; calls by dose curve; further: nearly all actives have a fitted effect of over 30% in size). A digest of the protocol: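 Cells (PR-UAS-bla HEK 293T, GripTite) were plated in assay medium containing 2% charcoal-stripped FBS and incubated 6 hr. Test compounds in DMSO were added for 16 hr at 37C. FRET substrate was then loaded for 2 hr at room temperature before fluorescence reading.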

Test [9] shares this target. The test can be described thus: qHTS assay to identify small molecule antagonists of the progesterone receptor (PR) signaling pathway (AID 1346795; active means well fitted inhibition curve with a large enough effect in the signal ratio in the repeat runs, not every such curve was filed as active; the % refers to the signal ratio; further: potency means the concentration at half of the fitted maximal effect). A digest of the protocol: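 Antagonist mode: compounds tested against 1 nM (final) promegestone stimulation in HEK293T cells expressing PR-UAS-bla reporter, 16 hr at 37C, 5% CO2; beta-lactamase activity detected via B/G FRET substrate after 2 hr at room temperature.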

A short description of test [10]: qHTS assay to identify small molecule antagonists of the progesterone receptor (PR) signaling pathway - cell viability counter screen (AID 1346798). Further: series mostly up to about 92 µM; nearly all actives have a fitted effect of over 50% in size. A digest of the protocol: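 Counter screen for cytotoxicity: viability of PR-UAS-bla HEK293T cells was measured with CellTiter-Glo luminescence following 16 hr compound exposure in the presence of R5020.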
Test [11] is described as follows: qHTS assay to identify small molecule agonists of the progesterone receptor (PR) signaling pathway - cell viability counter screen (AID 1346799; calls by dose curve; further: nearly all actives have a fitted effect of over 45% in size). A digest of the protocol: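 Cells (PR-UAS-bla HEK293T) are plated at 3,000/well in 2% charcoal-stripped FBS medium, rested 6 hr, dosed and incubated 16 hr at 37C. CellTiter-Glo is then added and luminescence measured after 30 min at room temperature.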

The nature of test [12]: qHTS assay to identify small molecule antagonists of the TGF-beta/Smad signaling pathway - cell viability counter screen (AID 1346824). Further: nearly all actives have a fitted effect of over 50% in size. A digest of the protocol:
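SBE-bla HEK 293T cells, incubated overnight, then compound plus 0.25 ng/mL TGF-beta1 (stock added) for 5 hr at 37 C. Viability was read in the same wells by CellTiter-Glo luminescence after 30 min at room temperature.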

Test [13] in a line: qHTS assay to identify small molecule agonists of the TGF-beta/Smad signaling pathway - cell viability counter screen (AID 1346829). Further: top concentration of the series differs between compounds; nearly all actives have a fitted effect of over 45% in size. A digest of the protocol:
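Compound-treated SBE-bla HEK 293T cells (5 hr, 37 C) were assessed for viability with CellTiter-Glo in parallel with the reporter read.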

A short description of test [14]: qHTS assay to identify small molecule agonists of the TGF-beta/Smad signaling pathway (AID 1346859; active means well fitted activation curve with a large enough effect in the signal ratio in the repeat runs, not every such curve was filed as active; the % refers to the signal ratio; further: series mostly up to about 77 µM). A digest of the protocol: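 Reporter line: HEK 293T with stably integrated SBE-controlled beta-lactamase. Compound exposure lasts 5 hr at 37 C and 5% CO2; substrate loading follows for 2 hr at room temperature, with emission read at 460 and 530 nm.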
The target in test [15] is Thyrotropin-releasing hormone receptor (Homo sapiens) (UniProt P34981). The test can be described thus: qHTS assay to identify small molecule antagonists of the thyrotropin-releasing hormone receptor (TRHR) signaling pathway (AID 1346877; active means well fitted inhibition curve with a large enough effect in the repeat runs, not every such curve was filed as active; further: series mostly up to about 51 µM). A digest of the protocol:
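Intracellular calcium fluorescence, read kinetically every second over 3 min, reports TRH-evoked signalling in HEK293 cells carrying TRHR. Test compounds were added 5 min ahead of a 1 nM TRH challenge.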

Test [16] in a line: qHTS assay to identify small molecule agonists or antagonists of the thyroid stimulating hormone receptor (TSHR) signaling pathway - wild type cell line counter screen (AID 1259384; calls by dose curve). A digest of the protocol: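 Wild-type Hek293 cells, 800/well, 18 h at 37C, then compound with Ro20-1724 for 30 min RT. cAMP by HTRF (cAMP-d2/anti-cAMP cryptate), 1 h RT, fluorescence read. 15 concentrations, triplicates.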

Test [17] addresses Thyrotropin receptor (Homo sapiens) (UniProt P16473). Nature of the test: qHTS assay to identify small molecule antagonists of the thyroid stimulating hormone receptor (TSHR) signaling pathway (AID 1259385; calls by dose curve; further: nearly all actives have a fitted effect of over 20% in size). A digest of the protocol:
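TSHR-HEK293 cells (800/well) plated 18 h, then compounds with Ro20-1724 and TSH at 1.5 ng/mL final, 30 min at room temperature. cAMP quantified by HTRF (cAMP-d2/anti-cAMP-cryptate, 1 h); 15 concentrations in triplicate.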

Sequence of Thyrotropin receptor (Homo sapiens) (P16473 whole entry, looked up): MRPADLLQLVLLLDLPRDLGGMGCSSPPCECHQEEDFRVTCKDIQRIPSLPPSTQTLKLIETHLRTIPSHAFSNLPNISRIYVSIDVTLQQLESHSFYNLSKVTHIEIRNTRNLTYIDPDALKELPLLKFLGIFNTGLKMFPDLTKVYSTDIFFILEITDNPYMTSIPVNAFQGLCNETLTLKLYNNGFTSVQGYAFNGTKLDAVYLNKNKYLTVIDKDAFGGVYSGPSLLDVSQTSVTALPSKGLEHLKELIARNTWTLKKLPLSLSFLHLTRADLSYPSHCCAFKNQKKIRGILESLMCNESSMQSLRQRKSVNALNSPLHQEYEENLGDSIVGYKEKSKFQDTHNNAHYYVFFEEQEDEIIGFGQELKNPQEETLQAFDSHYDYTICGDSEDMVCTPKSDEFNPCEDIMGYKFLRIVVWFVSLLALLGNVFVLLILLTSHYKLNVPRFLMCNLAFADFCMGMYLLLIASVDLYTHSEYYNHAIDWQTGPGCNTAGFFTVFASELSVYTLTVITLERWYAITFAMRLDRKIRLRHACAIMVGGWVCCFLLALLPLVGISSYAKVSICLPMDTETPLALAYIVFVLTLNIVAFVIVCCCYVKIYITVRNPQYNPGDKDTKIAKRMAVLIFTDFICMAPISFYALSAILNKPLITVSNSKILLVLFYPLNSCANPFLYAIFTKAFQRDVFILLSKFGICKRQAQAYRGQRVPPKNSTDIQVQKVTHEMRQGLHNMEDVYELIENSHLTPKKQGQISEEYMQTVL
Sequence of Estrogen receptor (Homo sapiens) (P03372 whole entry, looked up): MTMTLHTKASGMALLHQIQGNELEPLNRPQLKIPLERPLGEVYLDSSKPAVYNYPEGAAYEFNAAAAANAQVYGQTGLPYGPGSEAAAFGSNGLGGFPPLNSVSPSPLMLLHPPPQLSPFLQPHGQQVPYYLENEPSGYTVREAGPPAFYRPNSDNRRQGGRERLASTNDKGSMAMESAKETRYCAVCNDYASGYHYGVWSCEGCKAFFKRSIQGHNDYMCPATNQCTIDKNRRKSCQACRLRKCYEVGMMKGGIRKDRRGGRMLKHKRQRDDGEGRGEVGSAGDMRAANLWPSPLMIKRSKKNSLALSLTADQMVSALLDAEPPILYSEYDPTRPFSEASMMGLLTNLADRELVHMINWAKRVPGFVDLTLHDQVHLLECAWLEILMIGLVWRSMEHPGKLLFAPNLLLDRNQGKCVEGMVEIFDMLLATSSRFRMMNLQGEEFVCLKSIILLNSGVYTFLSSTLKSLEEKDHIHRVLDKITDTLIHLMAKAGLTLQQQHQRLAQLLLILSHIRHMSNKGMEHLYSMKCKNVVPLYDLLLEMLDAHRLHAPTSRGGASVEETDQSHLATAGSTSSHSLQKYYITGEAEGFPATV
Sequence of Thyrotropin-releasing hormone receptor (Homo sapiens) (P34981 whole entry, looked up): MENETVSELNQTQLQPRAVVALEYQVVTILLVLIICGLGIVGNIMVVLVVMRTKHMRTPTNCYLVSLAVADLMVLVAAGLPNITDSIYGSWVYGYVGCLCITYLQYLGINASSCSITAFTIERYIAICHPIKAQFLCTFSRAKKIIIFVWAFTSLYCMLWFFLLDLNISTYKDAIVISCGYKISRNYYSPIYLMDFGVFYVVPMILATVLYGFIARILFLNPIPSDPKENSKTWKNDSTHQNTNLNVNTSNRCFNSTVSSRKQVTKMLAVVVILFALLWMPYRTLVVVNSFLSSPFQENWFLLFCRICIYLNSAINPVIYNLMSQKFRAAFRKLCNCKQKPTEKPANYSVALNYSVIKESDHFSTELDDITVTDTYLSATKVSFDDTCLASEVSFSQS
Sequence of Progesterone receptor (Homo sapiens) (P06401 whole entry, looked up): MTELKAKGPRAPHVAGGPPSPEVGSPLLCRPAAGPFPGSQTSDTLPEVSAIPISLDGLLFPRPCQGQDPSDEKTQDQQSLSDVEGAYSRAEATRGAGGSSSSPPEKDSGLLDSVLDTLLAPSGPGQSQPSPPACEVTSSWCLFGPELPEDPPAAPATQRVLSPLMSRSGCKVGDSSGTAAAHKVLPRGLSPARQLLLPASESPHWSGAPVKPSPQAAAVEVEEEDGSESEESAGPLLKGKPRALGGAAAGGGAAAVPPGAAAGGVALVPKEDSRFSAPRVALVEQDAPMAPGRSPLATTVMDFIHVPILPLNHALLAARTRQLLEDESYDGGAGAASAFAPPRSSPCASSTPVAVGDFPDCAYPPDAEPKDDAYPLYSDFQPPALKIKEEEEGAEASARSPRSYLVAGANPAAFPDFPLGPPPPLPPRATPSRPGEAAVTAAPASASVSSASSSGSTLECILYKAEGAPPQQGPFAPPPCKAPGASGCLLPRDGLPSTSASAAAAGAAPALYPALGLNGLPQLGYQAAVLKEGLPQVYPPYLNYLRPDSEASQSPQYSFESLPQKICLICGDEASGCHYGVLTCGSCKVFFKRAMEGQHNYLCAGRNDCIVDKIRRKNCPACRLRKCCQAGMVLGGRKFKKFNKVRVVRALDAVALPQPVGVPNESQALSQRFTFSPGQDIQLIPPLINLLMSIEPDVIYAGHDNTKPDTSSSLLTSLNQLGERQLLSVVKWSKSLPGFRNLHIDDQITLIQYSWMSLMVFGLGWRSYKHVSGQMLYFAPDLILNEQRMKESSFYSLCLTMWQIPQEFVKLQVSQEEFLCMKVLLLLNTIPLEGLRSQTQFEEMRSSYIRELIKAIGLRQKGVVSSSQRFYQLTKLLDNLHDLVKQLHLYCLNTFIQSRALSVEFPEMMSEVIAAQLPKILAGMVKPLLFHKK

Turning to `CC(=O)c1ccc2c(c1)Cc1ccccc1-2`, the molecule was classed as inactive in test [1], in test [5], in [6], in test [12], in [13] and in test [14]. Besides, in test [15], the call was inactive. In addition, the Potency result in test [2], in [3], in test [4], in test [7], in test [8] and in test [10] was “inactive” each time. The Potency entry in test [11] was “inactive”. The Potency in test [9] is 12.2 µM (active).

With `CCC(C)(CCC(C)C)C(=O)O` (stereo not drawn), the molecule was classed as inactive in test [1], in test [5], in test [12] and in [13]. In addition, the Potency result in [2], in test [3], in test [4], in test [7], in test [8] and in test [9] was “inactive” each time. Further, the Potency entry in test [10] and in test [11] was “inactive” throughout.

On to `CC(C)(C)c1cc(CCC(=O)NN)cc(C(C)(C)C)c1O`, for which the result in test [1], in [5], in test [16], in test [17], in [12] and in test [13] was inactive. The outcome in test [14] and in test [15] was inactive. Further, the Potency entry in test [2], in [3], in [8], in [9], in test [10] and in test [11] was “inactive” in each case.

`O=C(OCC1(COC(=O)c2cccnc2)CCCC(COC(=O)c2cccnc2)(COC(=O)c2cccnc2)C1O)c1cccnc1`: the molecule was called inactive in test [1], in test [5], in [16], in test [17], in test [12] and in test [13]. The Potency result in [2], in [3], in test [4], in test [8], in [9] and in test [10] was “inactive” throughout. In addition, the Potency result in [11] was “inactive”.

Turning to `CCc1ccc(C=O)cc1`, the outcome in test [1], in [16], in test [17], in test [12], in test [13] and in test [14] was inactive. In addition, in [15], the molecule was called inactive. The Potency result in test [2], in test [3], in test [4], in [7], in [8] and in test [9] was “inactive” each time. In addition, the Potency entry in [11] was “inactive”.

As for `Cc1cc2cc3c(C)cc(=O)oc3c(C)c2o1`, the molecule was classed as inactive in test [1], in [5], in test [6], in test [16], in [17] and in [12]. Further, the result in [13], in test [14] and in [15] was inactive. The Potency entry in [2], in test [3], in test [4], in [7], in [8] and in [10] was “inactive” throughout. Further, the Potency result in test [11] was “inactive”.

On to `CCCCNc1ccc(C(=O)OCCN(C)C)cc1`, for which the molecule was classed as inactive in test [1], in test [16], in test [17], in test [12], in test [13] and in [14]. Also, the molecule was classed as inactive in test [15]. Besides, the Potency entry in [2], in test [3], in test [4], in test [7], in test [8] and in test [9] was “inactive” in each case. The Potency result in [10] and in [11] was “inactive” in each case.

For `CN1C(C)(C)CCCC1(C)C`, the molecule was classed as inactive in [1], in test [5], in test [6], in [16], in test [17] and in test [12]. Besides, the molecule was called inactive in test [13], in test [14] and in test [15]. The Potency entry in test [2], in test [3], in test [4], in test [7], in test [8] and in [11] was “inactive” throughout.

For `CCNC(=O)C1CC(C)CCC1C(C)C` (stereo not drawn), the result in [1], in test [6], in test [16], in [12], in test [13] and in [14] was inactive. Further, in [15], the call was inactive. The Potency result in test [2], in [3], in test [4], in test [8], in test [9] and in [10] was “inactive” throughout. In addition, the Potency result in test [11] is “inactive”.
